# Experimental data published in PubChem BioAssay (NCATS).
# Values without a mark were called inactive. Records with an inconclusive call do not appear. Active and inactive are the calls of the source. Unless noted, calls follow the shape of the dose curve; as a rule, active = well fitted curve in either direction with a large enough effect (not every such curve was filed as active); inconclusive = small, poorly fitted or top-dose-only effect, or another doubt; inactive = flat fitted curve, though single readings scatter.
# Legend:
# [1] = target: Lysosomal acid glucosylceramidase (Homo sapiens) (UniProt P04062); experiment: Glucocerebrosidase-p2 (AID 348; in the data active = potency below about 10 µM; also: potency is read from the fitted curve at half-maximal effect); conditions: purified GBA, blue fluorogenic substrate, 40 min
# How it was run: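 Compounds titrated from 0.6 nM upwards against 0.2 nM enzyme in pH 5.9 citric acid/KH2PO4, taurocholate, tween-20; blue fluorogenic substrate 80 uM, 40 min room temperature, stopped and read Ex 365/Em 440 for AC50.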
# [2] = AP1 Signaling Pathway (AID 357); conditions: ME-180 AP-1-bla reporter, EGF-induced, beta-lactamase ratio, 5 h; at 7.69 µM (top of the series) unless noted;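 also: ME-180 reporter cells stimulated with EGF at its EC50 level; % is scaled to controls: 0 for no effect and ±100 for the full control effect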
# How it was run: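 Cells are seeded overnight, exposed to compound titrations and an EC50 level of EGF for 5 hours at 37 °C, then loaded with CCF4 dye for 2.5 hours. Beta-lactamase activity under the AP-1 element is read as a blue/green ratio.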
# [3] = target: Cytochrome P450 1A2 (Homo sapiens) (UniProt P05177); experiment: p450-cyp1a2 (AID 410; calls by dose curve; also: potency is read from the fitted curve at half-maximal effect;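 as to activity change, negative = inhibition: -100% = full effect of reference inhibitor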); conditions: recombinant CYP1A2, luciferin-ME demethylation, luminescence; series mostly up to 11.4 µM
# How it was run: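 20nM CYP1A2 with 100uM Luciferin-ME (at Km) in 100mM KPO4; compound preincubated 10 min, NADPH regeneration added, 60 min at room temperature. Luciferin quantified by luminescence after detection reagent; normalized to 57 uM furafylline.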
# [4] = NFAT Signaling Pathway (AID 444); conditions: Jurkat NFAT-bla M1, carbachol, beta-lactamase ratio, 5 h; at 7.69 µM (top of the series) unless noted;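 also: carbachol stimulus at about its EC50 of 1 µM final; % is scaled to controls: 0 for no effect and ±100 for the full control effect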
# How it was run: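 Read-out: CCF4 FRET ratio (460 nm/530 nm) after 1 h RT dye loading, used for %activity and AC50 from titration series. Cells: Jurkat NFAT-β-lactamase/M1 line, treated with compound plus 1 uM carbachol for 5 h, 37 °C.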
# [5] = Stat Signaling Pathway (AID 446); conditions: ME-180 SIE beta-lactamase reporter, IL-6 stimulated, 5 h; at 7.69 µM (top of the series) unless noted;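 also: ME-180 cervical cancer cells given 40 pM IL-6 alongside compound; SIE-controlled beta-lactamase reporter measured as 460/530 nm FRET emission ratio; % is scaled to controls: 0 for no effect and ±100 for the full control effect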
# How it was run: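 Screening format detects activators and inhibitors alike: ME-180 SIE-bla cells stimulated at 40 pM IL-6 for 5 hrs with compound, then dual-emission beta-lactamase read at 405 nm excitation.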
# [6] = target: Glucocorticoid receptor (Homo sapiens) (UniProt P04150); experiment: GR-GFP Redistribution (AID 450;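 active = compounds whose dose series gives a full or clear partial fitted curve of increased nuclear translocation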; also: potency is read from the fitted curve at half-maximal effect); conditions: U2OS GR-GFP nuclear translocation, laser cytometry, 2 h
# [7] = target: Glucocorticoid receptor (Homo sapiens) (UniProt P04150); experiment: GR-EFC Redistribution (AID 451; calls by dose curve; also: potency is read from the fitted curve at half-maximal effect); conditions: CHO-K1 GR-EFC translocation, beta-gal luminescence, 2 h
# How it was run: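 Translocation of GR-ED fusion to nuclear EA restores b-gal, read by luminescence after 1 h room-temperature detection. Engineered CHO-K1 biosensor cells, 1,000/well, exposed 2 h at 37 C to titrations up to 46 uM final.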
# [8] = target: Mitogen-activated protein kinase 10 (Mus musculus) (UniProt Q61831); experiment: JNK3 AlphaScreen Assay (AID 530); conditions: JNK3 lysate, c-Jun phosphorylation; series mostly up to 11.4 µM;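 also: kinase came from lysate of stimulated human HepG2 cells; signal reports phosphorylation of biotinylated GST-cJun 1-79 at Ser73 with 10 µM ATP; % is scaled to controls: 0 for no effect and ±100 for the full control effect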
# How it was run: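 Compound titrations were preincubated 15 minutes at room temperature with substrate, antibody and pre-activated JNK3-containing HepG2 lysate. Reactions were started with 10 uM ATP and stopped with EDTA-containing bead buffer for AlphaScreen detection.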
# [9] = target: 3',5'-cyclic-AMP phosphodiesterase 4B (Homo sapiens) (UniProt Q07343); experiment: qHTS Assay for Inhibitors of PDE-IV (AID 607; active = well fitted activation curve with a large enough effect in the main read-out, with a control signal flat, not every such curve was filed as active; also: % of control where 0% means no effect); conditions: HEK293 ACTOne CNG channel cells, membrane potential fluorescence; series mostly up to 22.9 µM
# How it was run: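 The readout is membrane depolarisation from a cAMP-sensing CNG channel, detected with a potential dye at ex 535/em 590. Cells were HEK293-derived (endogenous PDE-IV) at 1000 cells/well, titrated up to 22.9 uM final.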
# [10] = target: Cytochrome P450 3A4 (Homo sapiens) (UniProt P08684); experiment: qHTS Assay for Inhibitors and Substrates of Cytochrome P450 3A4 (AID 884; active = well fitted curve in the direction sought with a large enough effect; an effect the other way counts as inactive or inconclusive; also: potency is read from the fitted curve at half-maximal effect; nearly all actives have a fitted effect of over 50% in size); conditions: recombinant CYP3A4, Luciferin-PPXE luminescence; series mostly up to 57.1 µM
# How it was run: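 20 nM human CYP3A4 with 25 uM Luciferin-PPXE (at KM) in 200 mM KPO4, preincubated 10 min with compound; NADPH regeneration started a 60 min RT reaction. Luciferin detected by luminescence, normalized to 57 uM ketoconazole as full inhibition.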
# [11] = target: Cytochrome P450 3A4 (Homo sapiens) (UniProt P08684); experiment: qHTS Assay for Activators of Cytochrome P450 3A4 (AID 885; active = well fitted curve in the direction sought with a large enough effect; an effect the other way counts as inactive or inconclusive; also: nearly all actives have a fitted effect of over 65% in size); conditions: recombinant CYP3A4, Luciferin-PPXE luminescence, 60 min; series mostly up to 11.4 µM
# How it was run: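 Steps: enzyme/substrate mix dispensed; compound added, 10 min RT; NADPH regeneration solution added, 60 min RT; luciferin detection buffer stops reaction; 20 min later luminescence measured.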
# [12] = target: Cytochrome P450 2C19 (Homo sapiens) (UniProt P33261); experiment: qHTS Assay for Inhibitors and Substrates of Cytochrome P450 2C19 (AID 899; active = well fitted curve in the direction sought with a large enough effect; an effect the other way counts as inactive or inconclusive; also: potency is read from the fitted curve at half-maximal effect; nearly all actives have a fitted effect of over 60% in size); conditions: recombinant CYP2C19, luciferin-H EGE luminescence; series mostly up to 11.4 µM
# How it was run: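 5nM enzyme + 10uM Luciferin-H EGE (=KM), 50mM KPO4; cpd pin-transferred, 10 min 37C; NADPH regen, 60 min 37C; stopped w/ luciferin detection reagent, 20 min; luminescence. Normalized to 57uM ketoconazole (AC100).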
# Chain of Lysosomal acid glucosylceramidase (Homo sapiens) (P04062 whole entry, looked up): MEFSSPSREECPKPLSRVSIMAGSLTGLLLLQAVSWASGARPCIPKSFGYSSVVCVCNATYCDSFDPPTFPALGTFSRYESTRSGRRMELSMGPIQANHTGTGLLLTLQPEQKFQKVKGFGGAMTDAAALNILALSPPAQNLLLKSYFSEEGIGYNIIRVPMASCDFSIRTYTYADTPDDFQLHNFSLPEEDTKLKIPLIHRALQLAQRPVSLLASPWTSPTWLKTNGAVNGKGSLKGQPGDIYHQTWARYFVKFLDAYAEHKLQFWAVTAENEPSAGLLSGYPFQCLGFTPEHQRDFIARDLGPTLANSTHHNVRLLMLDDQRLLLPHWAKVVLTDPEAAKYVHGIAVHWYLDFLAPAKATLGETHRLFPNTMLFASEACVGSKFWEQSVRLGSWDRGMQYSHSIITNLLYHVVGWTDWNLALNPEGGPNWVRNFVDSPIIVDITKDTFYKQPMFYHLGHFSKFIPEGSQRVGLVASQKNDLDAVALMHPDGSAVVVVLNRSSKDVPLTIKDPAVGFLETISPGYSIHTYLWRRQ
# Chain of 3',5'-cyclic-AMP phosphodiesterase 4B (Homo sapiens) (Q07343 whole entry, looked up): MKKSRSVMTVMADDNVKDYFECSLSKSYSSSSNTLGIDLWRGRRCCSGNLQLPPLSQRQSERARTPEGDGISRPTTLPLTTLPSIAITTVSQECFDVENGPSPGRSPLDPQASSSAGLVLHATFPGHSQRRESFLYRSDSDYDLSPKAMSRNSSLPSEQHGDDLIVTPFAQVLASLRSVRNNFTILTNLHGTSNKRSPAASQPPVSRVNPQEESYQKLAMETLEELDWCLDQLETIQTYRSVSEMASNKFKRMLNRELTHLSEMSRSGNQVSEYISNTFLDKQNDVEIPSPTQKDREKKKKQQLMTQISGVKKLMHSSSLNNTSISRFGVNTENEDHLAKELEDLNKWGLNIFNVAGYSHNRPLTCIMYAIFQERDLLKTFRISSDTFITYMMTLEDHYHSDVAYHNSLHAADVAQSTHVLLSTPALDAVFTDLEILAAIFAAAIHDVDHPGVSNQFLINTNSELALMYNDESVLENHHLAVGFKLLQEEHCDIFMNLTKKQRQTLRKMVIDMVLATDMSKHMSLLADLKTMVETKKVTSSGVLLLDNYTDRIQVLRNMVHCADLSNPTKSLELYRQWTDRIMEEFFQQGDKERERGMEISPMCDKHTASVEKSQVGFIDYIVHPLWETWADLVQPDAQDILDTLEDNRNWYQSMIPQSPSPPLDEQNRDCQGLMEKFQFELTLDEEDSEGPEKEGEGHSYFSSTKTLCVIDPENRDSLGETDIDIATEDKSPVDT
# Chain of Cytochrome P450 3A4 (Homo sapiens) (P08684 whole entry, looked up): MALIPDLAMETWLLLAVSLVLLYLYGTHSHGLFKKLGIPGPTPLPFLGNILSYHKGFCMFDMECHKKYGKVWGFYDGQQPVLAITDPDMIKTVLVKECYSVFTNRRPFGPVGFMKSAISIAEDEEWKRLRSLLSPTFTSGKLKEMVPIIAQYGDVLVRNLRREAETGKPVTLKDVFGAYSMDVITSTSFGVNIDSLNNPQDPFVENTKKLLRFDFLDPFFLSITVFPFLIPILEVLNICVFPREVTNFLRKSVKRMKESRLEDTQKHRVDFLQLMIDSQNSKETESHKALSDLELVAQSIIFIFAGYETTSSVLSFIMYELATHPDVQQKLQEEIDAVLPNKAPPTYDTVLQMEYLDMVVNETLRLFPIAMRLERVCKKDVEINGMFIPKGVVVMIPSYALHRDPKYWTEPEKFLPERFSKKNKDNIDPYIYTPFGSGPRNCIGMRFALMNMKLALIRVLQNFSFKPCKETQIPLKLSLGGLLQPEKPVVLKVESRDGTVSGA
# Chain of Cytochrome P450 1A2 (Homo sapiens) (P05177 whole entry, looked up): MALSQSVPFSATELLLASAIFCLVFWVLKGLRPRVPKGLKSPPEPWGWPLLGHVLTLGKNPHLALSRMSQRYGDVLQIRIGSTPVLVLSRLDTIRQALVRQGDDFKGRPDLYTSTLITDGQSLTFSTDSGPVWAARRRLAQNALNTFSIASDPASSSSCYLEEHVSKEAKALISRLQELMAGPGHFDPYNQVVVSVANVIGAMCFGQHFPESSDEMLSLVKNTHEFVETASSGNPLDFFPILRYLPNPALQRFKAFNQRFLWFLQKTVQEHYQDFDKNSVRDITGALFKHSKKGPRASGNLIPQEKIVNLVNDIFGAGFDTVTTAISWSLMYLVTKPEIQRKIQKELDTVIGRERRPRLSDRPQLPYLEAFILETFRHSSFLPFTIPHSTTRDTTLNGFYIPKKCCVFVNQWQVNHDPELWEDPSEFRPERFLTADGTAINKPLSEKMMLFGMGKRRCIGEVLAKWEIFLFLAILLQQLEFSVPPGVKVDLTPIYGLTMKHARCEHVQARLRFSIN
# Chain of Glucocorticoid receptor (Homo sapiens) (P04150 whole entry, looked up, the tested form may be a part): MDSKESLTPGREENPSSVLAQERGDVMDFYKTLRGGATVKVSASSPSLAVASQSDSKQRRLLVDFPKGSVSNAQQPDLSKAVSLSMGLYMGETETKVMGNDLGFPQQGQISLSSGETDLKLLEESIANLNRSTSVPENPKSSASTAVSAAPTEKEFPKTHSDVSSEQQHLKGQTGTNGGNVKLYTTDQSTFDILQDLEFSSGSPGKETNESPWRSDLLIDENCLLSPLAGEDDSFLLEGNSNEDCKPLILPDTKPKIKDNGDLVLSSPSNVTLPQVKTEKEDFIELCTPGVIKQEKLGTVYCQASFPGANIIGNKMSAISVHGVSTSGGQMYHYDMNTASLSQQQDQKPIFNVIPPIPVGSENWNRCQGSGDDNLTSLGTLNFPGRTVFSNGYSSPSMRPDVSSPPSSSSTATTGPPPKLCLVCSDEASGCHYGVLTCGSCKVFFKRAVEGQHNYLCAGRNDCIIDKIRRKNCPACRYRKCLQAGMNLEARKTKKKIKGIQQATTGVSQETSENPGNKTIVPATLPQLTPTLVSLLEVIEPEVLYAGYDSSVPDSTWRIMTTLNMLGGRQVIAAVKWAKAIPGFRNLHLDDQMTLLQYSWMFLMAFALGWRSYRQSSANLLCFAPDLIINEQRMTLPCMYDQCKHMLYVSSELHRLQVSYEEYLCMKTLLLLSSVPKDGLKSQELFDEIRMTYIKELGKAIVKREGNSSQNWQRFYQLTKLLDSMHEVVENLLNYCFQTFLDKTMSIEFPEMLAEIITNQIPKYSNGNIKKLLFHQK
# Chain of Cytochrome P450 2C19 (Homo sapiens) (P33261 whole entry, looked up): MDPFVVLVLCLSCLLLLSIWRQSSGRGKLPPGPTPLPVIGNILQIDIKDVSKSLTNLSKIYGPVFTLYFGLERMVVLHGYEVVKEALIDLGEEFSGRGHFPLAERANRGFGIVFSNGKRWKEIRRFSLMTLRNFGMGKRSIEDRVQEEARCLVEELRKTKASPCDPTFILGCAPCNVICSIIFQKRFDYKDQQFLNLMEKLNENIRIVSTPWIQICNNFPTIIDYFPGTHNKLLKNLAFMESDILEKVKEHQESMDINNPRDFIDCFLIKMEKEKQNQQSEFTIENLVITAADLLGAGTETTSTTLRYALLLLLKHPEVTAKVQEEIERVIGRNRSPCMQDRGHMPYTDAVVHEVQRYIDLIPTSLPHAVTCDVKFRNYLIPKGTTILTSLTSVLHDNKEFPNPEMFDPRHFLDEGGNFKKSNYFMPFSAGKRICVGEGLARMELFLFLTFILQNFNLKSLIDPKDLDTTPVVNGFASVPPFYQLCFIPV
SMILES,Potency [1] [µM],"activity change, negative = inhibition [2]",Potency [3],"activity change, negative = inhibition [4]","activity, negative = inhibition [5]",Potency [6] [µM],Potency [7] [µM],Potency [8],Potency [9],Potency [10],Potency [11],"activity change, negative = inhibition [3]",Potency [12]
COc1cc(Cl)c(CC(=O)c2c[nH]c3ccccc23)cc1OC,> 11.4,-19.9%,1 µM (active),26.5%,-15.8%,> 46,> 9.22,inactive,inactive,2.51 µM (active),inactive,–,–
N=C(N)S[C@H]1c2ccccc2-c2cc([N+](=O)[O-])ccc21,> 11.4,-7.27%,0.158 µM (active),-0.855%,-2.76%,> 46,> 9.22,inactive,inactive,5.01 µM (active),inactive,–,–
O=c1oc2cc(N=Cc3ccc4c(c3)OCO4)ccc2c2ccccc12,> 11.4,7.4%,0.00794 µM (active),12.7%,-1.72%,> 46,> 9.22,inactive,inactive,3.98 µM (active),inactive,–,–
COc1ccc(C[C@@H]2C(=O)N[C@H](C)C(=O)N(C)[C@@H]3Cc4ccc(cc4)Oc4cc(ccc4O)C[C@H](C(=O)N[C@@H](C)C(=O)N[C@H](C)C(=O)N2C)N(C)C3=O)cc1,> 11.4,-121% (active),inactive,-132% (active),-104% (active),> 46,> 9.22,inactive,inactive,3.98 µM (active),inactive,–,–
c1ccc(C[C@@H](Nc2cccnc2)c2ccccc2)cc1,> 11.4,5.71%,0.2 µM (active),-11.2%,-4.39%,> 46,> 9.22,inactive,inactive,3.16 µM (active),inactive,–,–
CC(C)N1CCN(c2ccncc2S(=O)(=O)N2CCCCC2)CC1,> 11.4,0.726%,–,-81.6% (active),-6.7%,> 46,> 9.22,inactive,inactive,3.16 µM (active),inactive,-17% [at 2.29 µM],–
N#C/C(=C\NC(=S)c1ccncc1)c1nc2ccccc2s1,> 11.4,-3.92%,3.16 µM (active),8.12%,11.3%,> 46,> 9.22,inactive,inactive,–,inactive,–,–
COCCn1c(=O)c(-c2ccccc2)nc2cnc(Oc3ccccc3)nc21,> 11.4,-29.9%,1.58 µM (active),-6.49%,-4.14%,> 9.22,> 46,inactive,inactive,–,inactive,–,–
O=C(O)c1cc(-c2ccncc2)nc2ccccc12,> 11.4,3.07%,inactive,-5.13%,-5.62%,> 46,> 9.22,inactive,inactive,–,inactive,–,–
O=[N+]([O-])c1cc(Cl)cc2c1nc(NCCO)c1ccccc12,> 11.4,-24%,0.02 µM (active),22.6%,-3.56%,> 46,> 9.22,inactive,inactive,–,inactive,–,–
Cc1ccc(Nc2nnc(-c3ccc4c(c3)OCO4)o2)c(C)c1,> 11.4,-5.47%,2.51 µM (active),1.57%,-2.78%,> 46,> 9.22,inactive,inactive,3.16 µM (active),inactive,–,–
Cc1cc2c(cc1C)NC1=C(N2)O[C@H](c2c[nH]c3ccc(COc4ccccc4)cc23)C1=O,> 11.4,-28.4%,2.51 µM (active),2.39%,-5.89%,> 46,> 9.22,inactive,inactive,3.98 µM (active),inactive,–,0.501 µM (active)
S=C(Nc1ccc2c(c1)Cc1ccccc1-2)Nc1ccc2c(c1)Cc1ccccc1-2,> 11.4,-4.53%,0.2 µM (active),9.24%,3.09%,> 46,> 9.22,inactive,inactive,–,inactive,–,–
O=C(CSc1nc2ccccc2c2ccccc12)c1ccccc1,> 11.4,-2.08%,0.251 µM (active),10.2%,-4.01%,> 46,> 9.22,inactive,inactive,–,inactive,–,–
